High-throughput results (PubChem)
The full list was thinned out, with hits kept by preference.
TDP1 cell noCPT: qHTS for Inhibitors of human tyrosyl-DNA phosphodiesterase 1 (TDP1): qHTS in cells in absence of CPT. Potency, µM (highest dose often 46.2 µM), for inactives: top-dose activity change, negative = growth inhibition, most hits filed as inhibitors. DT40 Tdp1-/- hTDP1 cells, no CPT, ATP luminescence, 48 h. 15% of 420,000 active; note: potency is the fitted concentration of half-maximal effect; nearly all actives have a fitted effect of over 55% in size
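Growth kinetics read by CellTiter-Glo luminescence after ≥48 hr at 37 °C. Cells: DT40 Tdp1-/- stably carrying human TDP1, 400 per well, compound exposure in the absence of CPT (DMSO vehicle).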
IL1B secr inh: qHTS for Inhibitors of Inflammasome Signaling: IL-1-beta AlphaLISA Primary Screen; activity change, % at 57.5 µM; AID 743279, 2014; 4.7% of 360,000 active; THP-1 LPS/ATP IL-1B secretion, AlphaLISA, 16 h; hits give low values; in the data active = activity change below about -50%; inconclusive = mostly about -30% to -49%
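THP-1 cells pretreated 1 hr with compounds (up to 57.5 uM final), then stimulated with LPS (250 ng/mL final) plus ATP (1.25 mM final); secreted IL-1B measured by AlphaLISA after 16 hr, decreased signal indicating inhibition.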
12-LOX inh: Primary qHTS assay for inhibitors of human arachidonate 12S-lipoxygenase (ALOX12): Round 2; AID 1671190, 2021; Polyunsaturated fatty acid lipoxygenase ALOX12 (Homo sapiens), P18054; purified 12hLO, xylenol orange hydroperoxide absorbance; 1.1% of 580,000 active; Potency, µM (top dose mostly 108 µM), for inactives: at the top dose activity change, negative = inhibition, usual class: inhibitors; note: potency is the fitted concentration of half-maximal effect
Target sequence (P18054 whole entry, looked up): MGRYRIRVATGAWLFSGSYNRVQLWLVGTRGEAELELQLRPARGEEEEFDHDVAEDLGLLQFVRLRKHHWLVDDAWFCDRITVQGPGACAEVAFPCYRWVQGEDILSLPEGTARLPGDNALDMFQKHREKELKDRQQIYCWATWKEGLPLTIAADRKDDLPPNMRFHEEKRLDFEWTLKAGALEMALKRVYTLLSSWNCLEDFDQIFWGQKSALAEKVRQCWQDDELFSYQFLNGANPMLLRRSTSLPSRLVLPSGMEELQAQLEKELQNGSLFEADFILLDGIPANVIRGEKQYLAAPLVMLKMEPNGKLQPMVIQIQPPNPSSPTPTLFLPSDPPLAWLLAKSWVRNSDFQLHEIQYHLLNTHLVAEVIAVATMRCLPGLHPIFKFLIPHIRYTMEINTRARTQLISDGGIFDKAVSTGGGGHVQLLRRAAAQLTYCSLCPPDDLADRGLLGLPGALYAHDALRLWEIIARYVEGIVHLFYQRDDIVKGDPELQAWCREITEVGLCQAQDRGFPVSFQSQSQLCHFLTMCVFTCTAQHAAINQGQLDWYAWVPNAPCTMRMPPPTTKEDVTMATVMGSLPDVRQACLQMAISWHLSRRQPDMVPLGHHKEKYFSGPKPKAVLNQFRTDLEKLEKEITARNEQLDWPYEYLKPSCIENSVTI
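Purified human 12hLO at 150 nM in 25 mM Hepes, 0.01% Triton X-100, pH 7.0, preincubated 15 min at room temperature with compound. Reaction started with 40 uM arachidonic acid, 30 min at room temperature. Hydroperoxide measured by Fe-xylenol orange, 573/405 nm absorbance ratio.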
HT1080 IDH1KD tx: qHTS for induction of synthetic lethality in tumor cells producing 2HG: qHTS for the HT-1080-IDH1KD cell line. HT-1080 IDH1 knockdown viability, ATP luminescence, 48 h. Potency, µM (series often up to 46.1 µM), for the others: top-dose activity, negative = toxicity, hits mostly cytotoxic. 2% of 360,000 active. AID 686971, 2013;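 note: potency is the fitted concentration of half-maximal effect; 0% = DMSO wells and -100% = cell-free medium wells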
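Viability of IDH1-knockdown HT-1080 fibrosarcoma cells was assessed by CellTiter-Glo after 48 h at 37 °C with titrated compound; concentration-effect curves were classified by fit quality and response size.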
HT1080-NT tox: qHTS for induction of synthetic lethality in tumor cells producing 2HG: qHTS for the HT-1080-NT fibrosarcoma cell line; HT-1080-NT fibrosarcoma viability, CellTiter-Glo ATP luminescence, 48 h; Potency, µM (titrated, usually from 46.1 µM), inactives show at the top dose activity, negative = less viability, hits mostly cytotoxic; 1.6% of 360,000 active;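 note: NT is the 2HG producing partner of a matched IDH1 knockdown line; potency is the fitted concentration of half-maximal effect; 0% = DMSO-treated cells and -100% = media-only wells without cells; nearly all actives have a fitted effect of over 55% in size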
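HT-1080-NT; 750 cells/well; 5% FBS RPMI; 48 h compound, 37 degrees C; CellTiter-Glo luminescence; curve fitting and curve-class assignment.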
TDP1 cell CPT: qHTS for Inhibitors of human tyrosyl-DNA phosphodiesterase 1 (TDP1): qHTS in cells in presence of CPT; chicken DT40 Tdp1-/-;hTDP1 cells + 20 nM CPT, ATP luminescence, 48 h; Potency, µM (titrated, usually from 46.2 µM), inactives show at the top dose activity change, negative = growth inhibition, actives largely listed as inhibitors; 12% of 420,000 active; note: potency is the fitted concentration of half-maximal effect; nearly all actives have a fitted effect of over 55% in size
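Chicken DT40 Tdp1-/- cells complemented with human TDP1, 400 cells/well, exposed to compounds plus 20 nM camptothecin for at least 48 h at 37 C; viability read as ATP content by CellTiter-Glo luminescence.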
* marks the source's active call; other numbers are inactive results; i = inactive; ? = inconclusive; . = no result shown; [ ] = remark or other dose. Unless noted, calls come from the whole dose curve; as a rule, active = well fitted curve in the direction sought with a large enough effect; inconclusive = small, poorly fitted or top-dose-only effect, or another doubt; inactive = no such curve, though single readings can be large; an effect the other way counts as inactive or inconclusive. Unless noted, % is set by controls: 0 for no effect and ±100 for the full control effect.

SMILES	TDP1 cell noCPT	IL1B secr inh	12-LOX inh	HT1080 IDH1KD tx	HT1080-NT tox	TDP1 cell CPT
O=C(CN(C1CC1)S(=O)(=O)c1ccc(S(=O)(=O)NC2CCCCC2)cc1)Nc1ccccc1	?	-13	1%	-37%	?	?
CCOC(=O)/C(C#N)=C1/C=CN(Cc2ccccc2)C=N1	1%	-5	3%	-3%	?	-2%
O=C(Nc1ccc(C(F)(F)F)oc1=O)c1ccc(Cl)cc1	.	.	-44%	.	.	.
COc1ccc(-c2csc3nc(C)nc(N4CCCCC4)c23)cc1OC	15µM*	-11	0%	?	16µM*	?
O=C(Nc1cc(Cl)cc(Cl)c1)N[C@@H]1CC[C@@H](CCNS(=O)(=O)c2cccc(F)c2)O[C@@H]1CO	16µM*	6	?	?	18µM*	?
O=C(CSc1n[nH]c(=O)[nH]c1=O)Nc1cccc(S(=O)(=O)N2CCOCC2)c1	7%	5	-1%	5%	9%	11%
CC(C)c1ccc(NC(=O)C2(C)Cc3c(-c4cccc(C(N)=O)c4)ccnc3O2)cc1 (configuration not stated)	?	-69*	1%	?	?	?
CCc1ccc(NC(=O)CC(C)(C)CC(=O)O)cc1	.	.	22%	.	.	.
CCCCNC(=O)N1CCN(c2ccnc3cc(Cl)ccc23)CC1	13µM*	-22	.	3%	-3%	21µM*
CC(C)Oc1ccc(F)cc1-c1cc(C(=O)NCc2ccc(C(F)(F)F)cc2)[nH]n1	?	?	-2%	?	?	16µM*
O=C1CS/C(=N/N=C/c2ccccc2OS(=O)(=O)c2ccccc2)N1	1µM*	23	-10%	6%	0%	1µM*
CCONC(=O)c1cccc(NC(=O)c2cccs2)c1	.	.	3%	.	.	.
Cc1ccc(S(=O)(=O)NCc2ccsc2)s1	.	.	40%	.	.	.
COC(=O)c1c(N)n(-c2cc(Cl)cc(Cl)c2)c2nc3ccccc3nc12	9.2µM*	.	0%	.	.	16µM*
O=C(c1ccccc1)c1ccc(OCc2ccc(-c3ccccc3)cc2)cc1	.	.	-30%	.	.	.
ClCc1csc(-c2ccccc2Cl)n1	18µM*	-3	?	-5%	-9%	12µM*
COc1cc2c(cc1OC)-c1cc(N3CCc4ccccc43)nc(=O)n1CC2	?	-66*	0%	-10%	19%	?
CNC(=S)N/N=C(\C)c1ccccc1	13µM*	-22	i	-28%	?	7.3µM*
CC(C)Cn1c(=O)n(CC(C)N2CCCC2)c2cc(C(=O)O)cnc21 (configuration not stated)	.	.	29%	.	.	.
COc1ccc(NC(=S)NNC(=O)c2ccccc2OC(F)F)cc1	18µM*	-15	-2%	3.5µM*	3.5µM*	13µM*
CC(C)(C)c1ccc(C(=O)NCCC(=O)NC2=NCCS2)cc1	-22%	5	?	-1%	2%[9.24 µM]	-17%
Cc1ccc(NS(=O)(=O)c2c(C)nc3sccn3c2=O)cc1	-27%	16	8%	-8%	0%	?
C=CCSC1=Nc2cc(OC)c(OC)cc2C2=NC(=O)CN12	10µM*	3	-6%	-1%	2%	?
Cc1ccc(NC(=O)CCCn2c(=O)c3cccn3c3ccccc32)cc1C	12µM*	.	-13%	.	.	16µM*
Cc1cc(C)cc(OCC(=O)Nc2ccc(N3CCN(C(=O)c4ccco4)CC3)cc2)c1	18µM*	?	0%[57.4 µM]	-17%	-19%	23µM*
SMILES	TDP1 cell noCPT	IL1B secr inh	12-LOX inh	HT1080 IDH1KD tx	HT1080-NT tox	TDP1 cell CPT
C=CCNC(=S)N1CCC2CC1c1c(Cl)cccc12 (configuration not stated)	26µM*	16	-7%	-2%	-15%	?
CCOC(=O)C1CCCN(c2nc(C)nc3c2oc2ccccc23)C1 (configuration not stated)	21µM*	9	?	?	?	15µM*
CN1CCC2(CC1)Nc1nc(SCc3ccc(Cl)cc3)nn1C1=C2CN(C)CC1	23µM*	-62*	11%	21µM*	26µM*	?
O=C1OC(/C=C/c2ccc(Cl)cc2)=NC/1=C/c1ccco1	-3%	14	40µM*	7%	2%	-21%
COc1ccc(NC(=O)CC2C(=O)N(c3ccc(C)cc3)C(=O)N2C2CCCCC2)cc1 (configuration not stated)	-5%	.	-28%	.	.	5%
O=C(NC1CCN(Cc2ccc(Cl)c(Cl)c2)CC1)c1ccccc1	?	-19	-26%	0%	-1%	21µM*
COc1cccc(CNC23CC4CC(CC(C4)C2)C3)c1OCc1ccccc1	10µM*	-97*	-25%	-12%	-25%	9.2µM*
CCCCOc1ccc(S(=O)(=O)n2c(C)nc3ccccc32)cc1	?	1	-2%[57.4 µM]	-4%	?	?
COc1ccc(OC)c(/C=N\Nc2nccs2)c1	?	5	115%	-19%	-26%	?
Cc1ccccc1CNC(=O)c1cccn2c(=O)c3ccccc3nc12	.	.	-24%	.	.	.
Cc1cccc2sc(N(CCN(C)C)C(=O)c3cc(Cl)sc3Cl)nc12	?	-29	?	1%	9%	?
COCCCN(Cc1cc(OC)c(OC)c(OC)c1)C(=S)Nc1cccc(Cl)c1	9.2µM*	-25	-18%	-5%	-3%	?
COc1cc(CN(C)C(=O)Cn2c(=O)c3c(ncn3C)n(C)c2=O)ccc1OC(F)F	.	.	17%	.	.	.
C/C(=N\NC(=O)CCCNc1ccc(C)cc1)c1ccccn1	5.2µM*	12	13%	?	-4%	5.8µM*
